# A selection: hits, their analogues and other compounds. The true share with any hit is near 4.1%.
# NSD2 HMT inh: NSD2 (human) methyltransferase inhibition; NSD2 peptide methylation, AlphaScreen, 120 min; inhibition, % at 12.5 µM; actives 0.54% (n = 310,000); in the data active = inhibition above about 50%
# ALR H2O2 inh: inhibitors of human sulfhydryl oxidase ALR; inhibition, % (concentration not given with the values); actives 3.8% (n = 290,000); AID 485317; purified ALR, DTT oxidation, H2O2 HRP-luminol luminescence;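 active = mean replicate inhibition above about 79%, with every replicate also reaching it, limit read from the data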
# CASP6 VEID inh: caspase-6 (human) enzyme inhibition. P55212. inhibition, % at 12.5 µM. purified caspase-6, Z-VEID-R110 cleavage fluorescence. AID 686996. actives 0.53% (n = 350,000);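 active = mean inhibition across replicates at least about 35%, with every replicate also reaching that limit, limit read from the data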;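 note: 0% = median of neutral control wells and 100% = no fluorescence left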
# Target sequence (P55212 24-179 limits assumed): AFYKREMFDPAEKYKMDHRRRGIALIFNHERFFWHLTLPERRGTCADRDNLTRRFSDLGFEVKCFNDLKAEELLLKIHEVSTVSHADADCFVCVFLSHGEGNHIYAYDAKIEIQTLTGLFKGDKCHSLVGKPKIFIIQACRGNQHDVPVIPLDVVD
# Target sequence (P55212 194-293 limits assumed): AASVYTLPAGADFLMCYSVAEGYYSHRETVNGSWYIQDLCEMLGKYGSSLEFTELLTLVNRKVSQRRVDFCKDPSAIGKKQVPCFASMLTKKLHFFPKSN
# Env fusion inh: blocks HIV Env-driven cell-cell fusion. inhibition, % at 12.3 µM. AID 651610. HeLa-JRFL Env/CEM21 cell fusion, luciferase. actives 1.1% (n = 360,000);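 active = mean replicate inhibition score of at least 50 and every replicate individually at or above 50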;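 note: 0% = plate neutral controls and 100% = maraviroc near 300 nM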
# PglD DTNB: inhibitors of Campylobacter jejuni PglD acetyltransferase; purified PglD enzyme, DTNB colorimetric CoA detection; actives 0.098% (n = 360,000); inhibition, % at 12.5 µM; AID 602405; in the data active = inhibition above about 16%, passing the limit was not always enough
# F508del corr: CFTR F508del correction in bronchial cells; CFBE cells, YFP halide quenching; stimulated with forskolin plus potentiator P3; % fluorescence drop versus neutral controls; activity (quench increase), % at 7.58 µM; actives 0.36% (n = 350,000);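 active = mean added fluorescence quench of at least 8% versus neutral control, with both replicates also reaching 8%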;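 note: cells transiently co-express mutant CFTR-F508del with the halide-sensitive YFP; corrector assay measuring rescue of mutant channel to the surface after 24 h compound exposure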
# * = called active by the depositor; x = no result given; [ ] = another dose, or the depositor's remark.
SMILES,NSD2 HMT inh,ALR H2O2 inh,CASP6 VEID inh,Env fusion inh,PglD DTNB,F508del corr
CC(=O)Nc1ccc(-n2c(C)ccc2-c2ccccc2)cc1,3.3,-72.2,-1.7,13.1,-6.7,1.1
COc1ccc(NC(=O)CSc2nnc(C)n2C2CCCCC2)cc1,0.6,-2.3,-0.6,6.3,2.3,-0.2
COc1ccc(NC(=O)N(C)C[C@H]2Oc3ncc(-c4ccc(C#N)cc4)cc3C(=O)N([C@H](C)CO)C[C@@H]2C)cc1,x,x,0.3,-7.6[16.7 µM],-1.6,1.6
CCCCCCCCCCCCCCCCn1cc[n+](C)c1,-4.3,-11.3,-221.0,127.7*,x,-4.1
Cc1cc(C)n(-c2ccc(C(=O)Nc3nc4ccccc4s3)cc2)n1,-2.2,-3.6,x,x,-2.0,x
CCC(=O)Nc1ccc2c(c1)C(=O)N(C)[C@H]1CC[C@H](CC(=O)NCC3CCCCC3)O[C@@H]1CO2,x,x,-1.0,-7.4[16.7 µM],0.4,-1.7
COc1cccc(C2Nc3ccccc3NC3=C2C(=O)CC(C)(C)C3)c1OC (stereo unspecified),-0.7,98.6*,1.1,12.1,1.8,-0.7
COC(=O)COc1ccccc1C(N)=O,-1.3,-8.6,-1.9,-15.8,-2.5,x
Cc1[nH][nH]c(=O)c1C(c1c(C)[nH][nH]c1=O)c1cn(Cc2ccc(Cl)c(Cl)c2)c2ccccc12,98.0*,0.5,22.0,x,-1.7,0.0
CC1CCN(C(=O)C2CCN(S(=O)(=O)c3cccs3)CC2)CC1,-4.0,2.3,1.3,-26.1,-2.2,-1.5
CCOc1nc(Oc2cccc(C(=O)O)c2)nc(Oc2cccc(C(=O)O)c2)n1,-1.0,97.1*,x,x,-11.1,x
CCNC(=O)[C@@H]1[C@@H](CO)[C@@H]2Cn3c(ccc(-c4ccccc4)c3=O)[C@H]1N2C(=O)CC1CC1,x,x,0.4,x,x,-1.0
CCC(=O)Nc1ccc2c(c1)OC[C@@H](C)N(Cc1ccccc1OC)C[C@@H](C)[C@H](OC)CN(C)C2=O,x,x,-3.3,x,1.2,1.3
O/N=C(\COc1ccccc1O)c1ccccc1,0.9,76.8*,x,x,x,x
Cc1n[nH]c(=S)n1-c1cccc(Cl)c1,-1.2,94.5*,-1.4,-9.2,x,x
COc1ccc(-c2cc3nc4n(c(=O)c3s2)CCC4)cc1,1.1,-22.5,0.1,x,-1.9,-0.1
C[C@H]1CN([C@@H](C)CO)C(=O)Cc2cc(NC(=O)Nc3ccccc3)ccc2O[C@H]1CN(C)C(=O)Nc1ccccc1,x,x,1.5,-3.5[16.7 µM],-0.8,-2.5
Oc1ccc(/C=N/NC(=S)NCc2ccco2)cc1,3.3,98.6*,x,x,x,x
CC(=NNC(=S)N(Cc1ccccn1)Cc1ccccn1)c1cnccn1,2.3,x,-2.4,17.9,x,8.2*
O=[N+]([O-])c1ccc(O)c(/C=N/Nc2nc3ccccc3[nH]2)c1,1.7,89.0*,8.3,26.3,x,x
COc1ccc(C(=O)NCCc2ccc(Cl)cc2)cc1S(=O)(=O)N1CCCCC1C (stereo unspecified),1.4,0.2,1.9,89.2*,4.0,-0.4
CCOc1cc2c(cc1OC)C(c1cccc([N+](=O)[O-])c1)NCC2 (stereo unspecified),-24.2,x,42.3*,3.4,x,2.9
C=C(C)C(=O)Nc1cccc(C2=NOC3(C2)C[C@H](C(N)=O)N(C(=O)c2ccccc2)C3)c1 (stereo partly specified),x,x,31.4,x,-0.1,-2.7
CCc1nn(C)c(-c2n[nH]c(=S)n2N)c1Cl,5.0,91.2*,x,x,5.6,x
CCC(NC(=O)Nc1ccc(O)cc1)(C(F)(F)F)C(F)(F)F,0.2,98.6*,x,x,-2.1,x
SMILES,NSD2 HMT inh,ALR H2O2 inh,CASP6 VEID inh,Env fusion inh,PglD DTNB,F508del corr
CC(/C=C/c1ccc(N(C)C)cc1)=N\N=C(/N)SC1CC(=O)N(c2ccc(C(=O)O)cc2)C1=O (stereo unspecified),12.2,99.6*,x,-57.4,-8.2,x
Cc1ccc2c(c1)c1c(n2CC(O)CN2CCC(C)CC2)CCCC1 (stereo unspecified),9.1,93.2*,45.9*,11.4,3.8,1.3
COc1ccc(CN2CCn3ncc(C(=O)Nc4ccccc4)c3C2=O)cc1,1.9,x,x,x,x,x
Cc1ccc(-n2c([C@@H]3C[C@H]3c3ccccc3)n[nH]c2=S)cc1,-0.7,84.8*,-1.4,2.7,x,x
Cc1cc(NC(=O)CSCC(=O)N2CCN(c3ccccc3)CC2)no1,-1.5,99.1*,1.2,x,-3.8,2.7
CCOc1ccc(NC(=O)CSc2nnc(C3CC3)n2N)cc1,1.8,98.0*,1.1,x,x,-1.1

# Screening data: PubChem BioAssay, Broad Institute
